A selection: hits, their analogues and other compounds. The true share with any hit is near 11%.
VP16 counter – counter-screen for ROR gamma inhibitors: Gal4-VP16 reporter. Drosophila S2 Gal4-VP16 UAS-luciferase, luminescence, 20 h. Potency, µM (series often up to 53.6 µM), for the others: at the highest dose activity, negative = inhibition, usual class: inhibitors. hit rate 3.5% among 310,000;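 note: Gal4-VP16 expression switched on by copper sulfate through the metallothionein promoter; potency is the fitted concentration of half-maximal effect; % is set by controls: 0 for no effect and ±100 for the full control effect; nearly all actives have a fitted effect of over 50% in size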
RORg inh – inhibitors of mouse ROR gamma transcriptional activity. P51450. Drosophila S2 Gal4-RORgamma UAS-luciferase reporter, 20 h. Potency, µM (highest dose often 53.6 µM), without a hit: top-dose activity change, negative = inhibition, hits mostly inhibitors. hit rate 5.4% among 310,000. AID 2551; note: potency is the fitted concentration of half-maximal effect; % is set by controls: 0 for no effect and ±100 for the full control effect; nearly all actives have a fitted effect of over 60% in size
Target sequence (P51450 whole entry, looked up, the tested form may be a part): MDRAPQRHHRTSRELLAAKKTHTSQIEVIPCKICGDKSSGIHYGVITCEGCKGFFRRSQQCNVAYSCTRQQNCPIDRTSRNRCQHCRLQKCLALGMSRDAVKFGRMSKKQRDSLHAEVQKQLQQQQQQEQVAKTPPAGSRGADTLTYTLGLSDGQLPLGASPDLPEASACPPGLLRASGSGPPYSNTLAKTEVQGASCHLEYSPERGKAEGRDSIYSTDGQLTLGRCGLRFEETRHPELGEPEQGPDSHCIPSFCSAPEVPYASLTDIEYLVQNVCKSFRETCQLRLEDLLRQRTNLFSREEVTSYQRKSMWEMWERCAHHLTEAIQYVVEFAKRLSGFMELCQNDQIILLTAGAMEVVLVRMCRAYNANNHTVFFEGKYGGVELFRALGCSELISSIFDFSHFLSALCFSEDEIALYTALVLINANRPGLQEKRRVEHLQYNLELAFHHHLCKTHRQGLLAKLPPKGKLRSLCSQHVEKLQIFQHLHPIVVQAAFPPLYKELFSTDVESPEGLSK
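Compounds are pin-transferred onto Drosophila Schneider cells expressing a copper-inducible Gal4–ROR gamma transactivation domain fusion. After 1 hr, copper sulfate is added to 700 uM final; luciferase is read 20 hr later.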
IL1B secr inh – inhibitors of inflammasome signaling (IL-1 beta secretion). THP-1 LPS/ATP IL-1B secretion, AlphaLISA, 16 h; hits give low values. activity change, % at 57.5 µM. hit rate 4.7% among 360,000. AID 743279; in the data active = activity change below about -50%; inconclusive = mostly about -30% to -49%; note: % is set by controls: 0 for no effect and ±100 for the full control effect
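THP-1 cells pretreated 1 hr with compounds (up to 57.5 uM final), then stimulated with LPS (250 ng/mL final) plus ATP (1.25 mM final); secreted IL-1B measured by AlphaLISA after 16 hr, decreased signal indicating inhibition.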
MCF10A rerep – inducers of DNA re-replication in MCF 10A breast cells | MCF 10A DNA re-replication, Hoechst nuclear intensity, 48 h | Potency, µM (doses to about 46.1 µM), without a hit: at the top dose activity, positive = re-replication, most hits filed as activators | hit rate 2.9% among 350,000 | AID 624296; note: potency is the fitted concentration of half-maximal effect; % of control where 0% means no effect; nearly all actives have a fitted effect of over 50% in size
SW480 rerep – induces DNA re-replication in SW480 colon adenocarcinoma cells. hit rate 1.8% among 340,000. AID 624297. Potency, µM (highest dose often 46.1 µM), for inactives: at the top dose re-replication activation, usual class: activators. SW480 DNA re-replication, Hoechst DNA content imaging, 48 h; note: potency is the fitted concentration of half-maximal effect; % of control where 0% means no effect; nearly all actives have a fitted effect of over 55% in size
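DNA re-replication was detected as more nuclei of elevated Hoechst intensity after 48 hr exposure to compound (23 nL pinned per well of 250 cells).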
* = called active by the depositor; i = inactive; ? = inconclusive; . = no result given; [ ] = remark or other dose. Unless noted, calls come from the whole dose curve; as a rule, active = well fitted curve in the direction sought with a large enough effect; inconclusive = small, poorly fitted or top-dose-only effect, or another doubt; inactive = no such curve, though single readings can be large; an effect the other way counts as inactive or inconclusive.

SMILES	VP16 counter	RORg inh	IL1B secr inh	MCF10A rerep	SW480 rerep
O=c1cc(C(F)(F)F)[nH]c(=S)n1-c1ccccc1	3%	-25%	-3	-20%	-5%
Cc1cccc(C)c1NC(=O)C1(C)CN(S(C)(=O)=O)CC(=O)N1Cc1cccs1 (stereo not given)	.	.	0	.	.
Nc1nc(-c2ccccc2)cn1N	7.1µM*	3.2µM*	31	-7%	-7%
Cc1[nH]c2ccc(-c3nnc(SCC(=O)c4ccccc4F)o3)cc2c1C	-1%	12%	7	16µM*	4%
COc1cccc(N2CCN(C(=S)Nc3cccc(C)c3)CC2)c1	-28%	7.1µM*	14	3%	-4%
COc1cc(OC)cc(-c2nnc(Nc3nc4c(F)cccc4s3)o2)c1	1.6µM*	0.71µM*	33	2%	-10%
O=C(Nc1cccc(Cl)c1)C1=Cc2cc(Cl)ccc2OC1	13%	40%	-6	13µM*	8%
CCOc1ccc(-c2nc(CSCC(=O)NC3CCN(Cc4ccccc4)CC3)c(C)o2)cc1	.	.	-21	.	.
CCCC1NC(=S)N(C2CCCCC2)C1=O (stereo not given)	?	-40%[10 µM]	8	-2%	-5%
CC(C)C[C@@H](CC(=O)N[C@H](CC(=O)N[C@@H]1CCNC[C@H]1C(=O)N[C@H](CC(=O)N[C@@H](CCC(=O)O)CC(=O)O)Cc1c[nH]c2ccccc12)C(C)C)NC(=O)[C@@H]1CCCC[C@H]1N	1%	5%	.	.	.
COc1ccc(CCNC(=O)c2cc(C(=O)c3cc(Cl)ccc3O)cn(CCc3ccc(OC)cc3)c2=O)cc1	-7%	?	-25	-51%	?
COc1ccc2[nH]c(C)c(CCN(Cc3cccs3)C(=S)Nc3cccc(F)c3)c2c1	?	1.6µM*	-23	-5%	-2%
O=C(CSC1=Nc2ccccc2C2CC=NN12)Nc1ccc2c(c1)OCO2 (stereo not given)	4%	-37%	?	?	?
CCn1nccc1C(=O)Nc1cc(Cl)ccc1Cl	.	8%[0.365 µM]	-55*	-7%	-15%
CCOc1ccc(-c2cc(CCCC(=O)NCc3ccc(C)cc3)no2)cc1	?	1.3µM*	3	-1%	-1%
CNC(=S)NNC(=O)c1sccc1OCc1ccc(Cl)cc1Cl	?	?	21	10%	-3%
O=C(NC(c1ccc(Cl)cc1)c1ccccn1)C1CCN(CCOc2ccc(Cl)cc2Cl)CC1 (stereo not given)	.	.	-7	.	.
CNc1cccc(-c2ccccc2CO)n1	.	.	0	.	.
Cc1ccccc1NC(=O)Nc1ccccc1C(=O)NCc1ccccc1	-14%	9%	-13	0%	-3%
CC[C@]12c3[nH]c4cc(-c5ccco5)ccc4c3CCN1C(=O)[C@@H](CC(=O)NCCC1=CCCCC1)C[C@@H]2C(=O)N1CCN(C(=O)c2ccco2)CC1	.	.	-64*	?	-35%[9.22 µM]
CC(C)Cn1c(C(C)C)nc([N+](=O)[O-])c1Sc1ccc(Cl)cn1	-5%	5%	-9	?	1%
COc1ccc(NC(=O)CN(C)C(=O)c2ccccc2CCc2ccccc2)cc1	.	.	-52*	-2%	-28%
COc1ccc(-c2c[n+](CC(=O)c3ccccc3)c3n2CCCCC3)cc1	-10%	6%	?	5%	0%
COc1ccc(S(=O)(=O)N2CCCCC2)cc1NCC(=O)Nc1ccc(C)cc1	3.5µM*	28%	-3	?	3%
O=S(=O)(c1ccccc1)N1CCC2(CC1)CN(c1ccncc1)C2	3%	-10%	.	.	.
SMILES	VP16 counter	RORg inh	IL1B secr inh	MCF10A rerep	SW480 rerep
CN(c1ccccc1)S(=O)(=O)c1ccc(C(=O)Nc2nnc(C3=COCCO3)o2)cc1	4.5µM*	1.1µM*	0	8%	5%
COCCN1C(=O)N[C@@H](c2cccc(C(F)(F)F)c2)C(C(C)=O)=C1C	-3%	-11%	.	.	.
O=NN(CCc1ccncc1)c1ccc(OCc2ccccc2)cc1	6.3µM*	7.1µM*	-19	?	0%
COc1cc(/C=C/C(=O)N2CCC=CC2=O)cc(OC)c1OC	7.9µM*	3.5µM*	-103*	8.2µM*	?
CC1(C)CC(=O)C(C=Nc2ccc(C(=O)c3ccccc3)cc2N=CC2=C(O)CC(C)(C)CC2=O)=C(O)C1	-9%	16µM*	10	5.8µM*	?
COc1cccc(C(=O)NCCSCc2c(F)cccc2Cl)c1	-1%	3%	-65*	1%	1%
COc1ccc(C2(C)C(C#N)C(=O)NC(=O)C2C#N)cc1 (stereo not given)	.	.	24	9%	?
COc1ccc(S(=O)(=O)NCCCN2CCCC2=O)cc1OC	3%	-1%	-25	-9%	1%
NNC(=O)c1cn2ccccc2n1	-12%	0%	-24	10%	-1%
COc1cc(C=O)ccc1OCC(=O)Nc1ccccc1N1CCOCC1	-9%	?	-13	1%	4%
COc1ccc2cnn(-c3ccccc3)c(=O)c2c1OC	11%	30%	-18	-1%	-9%
CCn1c(=N)n(CC(=O)c2ccc(Cl)c(Cl)c2)c2ccccc21	4%	-45%	-73*	26µM*	?
CC(=O)N1CCN(C(=O)c2ccc(Cl)c(S(=O)(=O)N3CCc4ccccc43)c2)CC1	.	.	27	7%	0%
CN1/C(=C\P(=O)(N(C)C)N(C)C)C(C)(C)c2ccccc21	7.9µM*	-39%	-11	3%	?
CN(C)CCNC(=O)c1ccc(Sc2ccc(Br)cc2)c([N+](=O)[O-])c1	-21%	-31%	-70*	?	-2%
CCCCOc1ccc(/C=N/NC(=S)Nc2cccc(C)c2C)cc1	3.2µM*	1.8µM*	6	5%	5%
O=C(c1ccc2nc(-c3ccco3)c(-c3ccco3)nc2c1)N1CCN(c2ccccc2)CC1	19%	7%	?	16µM*	?
O=C(Nc1cccc(S(=O)(=O)N2CCCCC2)c1)c1ccc([N+](=O)[O-])o1	?	10µM*	-92*	16µM*	6.5µM*
Nc1ccn([C@@H]2O[C@H](CNCc3cccc(OC4CCCC4)c3)[C@@H](O)[C@H]2O)c(=O)n1	.	.	-2	.	.
CCCC[C@H](NC(C)=O)C(=O)N[C@@H](CCC(=O)O)C(=O)N[C@@H](Cc1cnc[nH]1)C(=O)N[C@H](Cc1ccccc1)C(=O)N[C@@H](CCCN=C(N)N)C(=O)N[C@H](Cc1c[nH]c2ccccc12)C(=O)NCC(N)=O	-4%	9%	.	.	.
CC1CCc2c(sc(NC(=O)CSc3nc(N)cc(=O)[nH]3)c2C(N)=O)C1 (stereo not given)	.	.	-54*	?	-6%
CC(=O)Oc1cc(C)c(OC(C)=O)c2ccccc12	-17%	-1%[10 µM]	.	?	27µM*
CCOc1cc(CNc2cccc3ccccc23)cc(Br)c1OCC(=O)NC(C)(C)C	14%	?	2	-4%	-4%
CCNC(=S)N1CCC(C(=O)c2ccc(Cl)cc2)CC1	-2%	-14%	0	12%	-46%
CCOC(=O)C1=C(COC(=O)/C=C/c2cccc(OC)c2OC)NC(=O)NC1C (stereo not given)	.	.	9	-1%	-6%
SMILES	VP16 counter	RORg inh	IL1B secr inh	MCF10A rerep	SW480 rerep
CCCn1nc(C(=O)Nc2nc(-c3ccccn3)cs2)c2ccccc2c1=O	.	.	124	23µM*	-11%
Cc1cc(C)cc(NC(=O)c2cc3c(=O)n4ccccc4nc3s2)c1	9%	23%	-8	?	9.2µM*
O=C(CSc1nc(-c2ccccc2)c(-c2ccccc2)[nH]1)NCc1ccco1	?	10µM*	-13	15µM*	12µM*
O=c1cc(-c2c(F)c(F)c(F)c(F)c2F)oc2ccccc12	?	7.9µM*	-100*	14%	2%
CCCc1cc(C(=O)N/N=C/c2ccc(CC)s2)c2ccccc2n1	6.3µM*	2.8µM*	30	7.3µM*	21µM*
COc1ccc(Cc2nc3ccc(C(=O)N(C)CCc4cnn(C)c4)cc3o2)cc1OC	.	.	i	9%	-4%
CN1CCN(CC(O)COc2ccc(C34CC5CC(CC(C5)C3)C4)cc2)CC1 (stereo not given)	?	?	-99*	15µM*	?

Compound activity (PubChem)
